This passage reports binding signal results from publication PMC7819943, “Rice protein-binding microarrays: a tool to detect cis-acting elements near promoter regions in rice”.

The full ranking holds about 39,000 sequences; the median of “fluorescence intensity (a.u.)” is about 4,300, and the highest 2% start at about 39,000. The sample holds the highest values, similar sequences and a random draw of the others, so the mix is not that of the screen.

This assay has as its target T1, OsSMF1 (Oryza sativa, UniProt Q6ZLB0 1-436).
T1 sequence: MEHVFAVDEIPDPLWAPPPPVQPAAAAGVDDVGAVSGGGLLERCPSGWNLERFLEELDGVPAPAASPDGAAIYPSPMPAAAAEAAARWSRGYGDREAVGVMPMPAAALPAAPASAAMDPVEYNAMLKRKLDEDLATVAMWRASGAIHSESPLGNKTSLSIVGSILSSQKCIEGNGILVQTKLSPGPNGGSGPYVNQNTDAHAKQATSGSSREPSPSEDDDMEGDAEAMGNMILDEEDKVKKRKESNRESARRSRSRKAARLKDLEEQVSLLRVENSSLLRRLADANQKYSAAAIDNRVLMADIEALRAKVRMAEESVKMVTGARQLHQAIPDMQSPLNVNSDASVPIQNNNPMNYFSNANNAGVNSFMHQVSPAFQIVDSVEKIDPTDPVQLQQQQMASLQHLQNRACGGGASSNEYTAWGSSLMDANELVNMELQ
The assay is described as follows: protein-binding microarray (RPBM); PBS, 2% BSA, 51.3 ng/ul salmon testes DNA, 50 uM zinc acetate, 200 nM TF, 25 C, 1 h; high values mean tight binding. The following applies: protein: recombinant; tags: N-terminal polyhistidine and DsRed monomer fusion (pET32a); chain copies: 2; label: CyDye5-dUTP incorporated in the synthesized complementary strand; 3' TTTTT single-stranded linker to array surface; dsDNA, one strand shown. The method, boiled down:
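An Axon 4000B scanner gave the binding signal as per-feature fluorescence intensity in arbitrary units. This followed washing of a custom Agilent array that had been incubated for 1 h at 25 °C with 200 nM protein in PBS, 2% BSA, salmon testes DNA and 50 µM zinc acetate. The proteins were transcription factors fused at the N-terminus to polyhistidine and DsRed, expressed in E. coli BL21-CodonPlus and purified on Ni–NTA.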
For the sequence “AGAACCTTCCGCGCTTCCGTGCTCCCCACCGCCACCTCGCCGGAGTCACCTAGTGCAG”, the binding signal was 3430 fluorescence intensity (a.u.).

In the case of “GGGGAGAGGGAGGAGGAGGAGGAGAGTGGCTACTAGTACTCGGAGTCACCTAGTGCAG”, the binding signal is 3380 fluorescence intensity (a.u.).

Turning to “CGAATTTGCTACCCCATTTCACAAATCAAAAGTGCAAAGCCGGAGTCACCTAGTGCAG”, the binding signal is 29200 fluorescence intensity (a.u.).

“GCATGCTCTTCTGATCTGTAATCTCAGGCTCTATTACTCTCGGAGTCACCTAGTGCAG”: the binding signal is 3450 fluorescence intensity (a.u.).

For “TTAGGCCAAGTATGGGGTTGGGGCTATGGAGGAGAAGGGCCGGAGTCACCTAGTGCAG”, the binding signal is 3320 fluorescence intensity (a.u.).

With “AATTGCCACGTAAGCGCCATGTCAGTGCCACGTCAAATTACGGAGTCACCTAGTGCAG”, the binding signal was 33800 fluorescence intensity (a.u.).

Take “GATTGCAGCCGCCGCCTGCGTCGGTCCAGTCACCATTGGCCGGAGTCACCTAGTGCAG”: the binding signal was 6870 fluorescence intensity (a.u.).

Turning to “CGAGCCCACTCGAGGTGACTCACCTTGTTCCTCCACCAGTCGGAGTCACCTAGTGCAG”, the binding signal was 18500 fluorescence intensity (a.u.).

Consider “TTACCCTTAGTCATTTGACCCTATTACATGTGGGACCCACCGGAGTCACCTAGTGCAG”, for which the binding signal is 3900 fluorescence intensity (a.u.).

With “TGGGAGAGGGTAGTAGGTGGGCCGAGGTACACACGTGGGGCGGAGTCACCTAGTGCAG”, the binding signal was 5560 fluorescence intensity (a.u.).

Consider “TCGTCGACTACGTGTTGGTGTTTCATGCCGCCAAGTCGACCGGAGTCACCTAGTGCAG”, for which the binding signal was 5250 fluorescence intensity (a.u.).

For the sequence “AGGAAGGAAGGAAGCAAAATGCTGACGTGTACATAAACCGCGGAGTCACCTAGTGCAG”, the binding signal was 16000 fluorescence intensity (a.u.).

Turning to “ATTCTTTTACCGCGTTGATGAATCGGATTCGTTCCGGTTTCGGAGTCACCTAGTGCAG”, the binding signal is 3360 fluorescence intensity (a.u.).

As to “ACAAACTTTGTATACGTGTATAAAATATTGATATATGTACCGGAGTCACCTAGTGCAG”, the binding signal is 4410 fluorescence intensity (a.u.).

Turning to “AAATAGTCACACATAAAATACTATTCATATTTTATCATCTCGGAGTCACCTAGTGCAG”, the binding signal is 13500 fluorescence intensity (a.u.).

In the case of “AAGAAAATCTCCTGTCTCAGTCTCCTCCGCTCCTTGCGCCCGGAGTCACCTAGTGCAG”, the binding signal was 54400 fluorescence intensity (a.u.).

Regarding “CATCCGTCGCTTCGCTTTCGTTCGAACGCGTTGGACCCAGCGGAGTCACCTAGTGCAG”, the binding signal was 3160 fluorescence intensity (a.u.).

Regarding “ATAAAATTGCCACATAAGCACCACGTCAATGCTATGTGGGCGGAGTCACCTAGTGCAG”, the binding signal was 29700 fluorescence intensity (a.u.).

Consider “CTCGTGGGGACGACGCTGGTGTCCGTGTACTGCAAGTGCGCGGAGTCACCTAGTGCAG”, for which the binding signal was 4060 fluorescence intensity (a.u.).

In the case of “TCGTCGCCCACTGCCACCGCTGACGTCACCGCACTCTCGCCGGAGTCACCTAGTGCAG”, the binding signal was 30500 fluorescence intensity (a.u.).

Regarding “GCCGTGAACCAAAGCTCTTGCCGTGCTGTGCCGTGCCGGTCGGAGTCACCTAGTGCAG”, the binding signal was 3220 fluorescence intensity (a.u.).

For the sequence “CACCACTACCACGATCAGGCCCAAGAGATGATAAAGTGGCCGGAGTCACCTAGTGCAG”, the binding signal was 46500 fluorescence intensity (a.u.).

Turning to “AAATCCTTGTCTTCCCACGCTGACGCTGCTGTGTCCAGGTCGGAGTCACCTAGTGCAG”, the binding signal is 4530 fluorescence intensity (a.u.).

For “TGCCACCGTGGCGGCCGGGCCGATCCCCTAGCTGACGTGGCGGAGTCACCTAGTGCAG”, the binding signal was 41900 fluorescence intensity (a.u.).

Consider “CGCCGGCACAGCGACATAGCTGACGTCGACGATGCTCACTCGGAGTCACCTAGTGCAG”, for which the binding signal is 5350 fluorescence intensity (a.u.).

“GCTAGGTTCAACGTCATGCCTCATGTTGTCTATTGCTGTTCGGAGTCACCTAGTGCAG”: the binding signal is 4070 fluorescence intensity (a.u.).

Turning to “CGCTGGTGAAGTGGTGATGCGCCTAATCGTTTTCTTCGCGCGGAGTCACCTAGTGCAG”, the binding signal was 3260 fluorescence intensity (a.u.).

As to “CAATAGACTTCAAGGAAGCATACCAATACCAGTAACCACACGGAGTCACCTAGTGCAG”, the binding signal is 40800 fluorescence intensity (a.u.).

In the case of “ATTTAATAGTCCGGGAGGCATGCTTACGGACAAGGACGAACGGAGTCACCTAGTGCAG”, the binding signal is 47100 fluorescence intensity (a.u.).

On to “GGAAGGCGACGCGTTACTGTGCACGATGCGGACCTCGAAACGGAGTCACCTAGTGCAG”, for which the binding signal is 60400 fluorescence intensity (a.u.).

Consider “GCTCGAATTGCCACGTAAGCGCCACGTCAATGCCACGTCACGGAGTCACCTAGTGCAG”, for which the binding signal is 65500 fluorescence intensity (a.u.).

On to “GGCAAACCAGTAACTAGAAACCACGTTATTCAAAAGCATTCGGAGTCACCTAGTGCAG”, for which the binding signal was 3940 fluorescence intensity (a.u.).

As for “TATGTGGACCATAGTGGCCTTCGGCAATATGGATTAGTAGCGGAGTCACCTAGTGCAG”, the binding signal is 47700 fluorescence intensity (a.u.).

As for “CATAGATCTTTTGACTAGGTTTTCGTTCCACGTGGCATCACGGAGTCACCTAGTGCAG”, the binding signal is 12900 fluorescence intensity (a.u.).

In the case of “TACGCCGTTACGTGGTATGGTGTTGTGCCATTTCAGTCGGCGGAGTCACCTAGTGCAG”, the binding signal was 3500 fluorescence intensity (a.u.).

For “ATTCACTGATAATAGAGACCCACACGTTAGTATTGGAGTACGGAGTCACCTAGTGCAG”, the binding signal is 3140 fluorescence intensity (a.u.).

Consider “GCCCACGCTCACCGACTCCATCGACGTCACGCTCACCGCCCGGAGTCACCTAGTGCAG”, for which the binding signal was 5090 fluorescence intensity (a.u.).

As to “CTCATCTCAAGCTTTTCTCTCTCTCTCTCTCTTTGCACTACGGAGTCACCTAGTGCAG”, the binding signal was 4680 fluorescence intensity (a.u.).

For “GGCTATTGGGAGCCACGTCAGCCGGTGGCCTCCGCCATCGCGGAGTCACCTAGTGCAG”, the binding signal was 22600 fluorescence intensity (a.u.).

With “TAGAGAAAGCAAAGCACATACATAGGCTAATTCTCCTTTACGGAGTCACCTAGTGCAG”, the binding signal was 39200 fluorescence intensity (a.u.).

Regarding “AAATTCGTTCTACAACTAAACAGGTTGCTTCAGAGTGCAACGGAGTCACCTAGTGCAG”, the binding signal is 30800 fluorescence intensity (a.u.).

With “CCACATGTCAGGATGCCACGTCATCTCTCTTTCCCCTCTTCGGAGTCACCTAGTGCAG”, the binding signal was 33600 fluorescence intensity (a.u.).
